Screens deposited in PubChem BioAssay by National Center for Advancing Translational Sciences (NCATS).
HT1080 IDH1KD tx – qHTS for induction of synthetic lethality in tumor cells producing 2HG: qHTS for the HT-1080-IDH1KD cell line; HT-1080 IDH1 knockdown viability, ATP luminescence, 48 h; Potency, µM (titrated, usually from 46.1 µM), without a hit: top-dose activity, negative = toxicity, actives largely listed as cytotoxic; hit rate 2% among 360,000;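 note: 0% = DMSO wells and -100% = cell-free medium wells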
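IDH1KD HT-1080 cells, 750/well, RPMI + 5% FBS; compound pinned after 2 h settling; 48 h, 37 °C; CellTiter-Glo luminescence; % activity normalised to DMSO and no-cell wells; curves fitted, classed by r2 and efficacy.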
TDP1 cell noCPT – qHTS for Inhibitors of human tyrosyl-DNA phosphodiesterase 1 (TDP1): qHTS in cells in absence of CPT | DT40 Tdp1-/- hTDP1 cells, no CPT, ATP luminescence, 48 h | Potency, µM (titrated, usually from 46.2 µM), inactives show at the top dose activity change, negative = growth inhibition, actives largely listed as inhibitors | hit rate 15% among 420,000; note: nearly all actives have a fitted effect of over 55% in size
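No-CPT arm: Tdp1-/-;hTDP1 DT40 cells (400/well) plus compounds, incubated ≥48 hr at 37 °C. Readout CellTiter-Glo luminescence.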
HT1080-NT tox – qHTS for induction of synthetic lethality in tumor cells producing 2HG: qHTS for the HT-1080-NT fibrosarcoma cell line; HT-1080-NT fibrosarcoma viability, CellTiter-Glo ATP luminescence, 48 h; Potency, µM (series often up to 46.1 µM), without a hit: at the highest dose activity, negative = less viability, actives largely listed as cytotoxic; hit rate 1.6% among 360,000; AID 686970, 2013;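 note: NT is the 2HG producing partner of a matched IDH1 knockdown line; 0% = DMSO-treated cells and -100% = media-only wells without cells; nearly all actives have a fitted effect of over 55% in size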
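Fibrosarcoma NT cells, 750 per well in 5% FBS RPMI, were exposed to compound for 48 hours. Viability: CellTiter-Glo luminescence.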
KB-V1 cytotox – qHTS assay for MDR1-selective chemotherapeutics: Primary screen using the drug-selected MDR subline cells KB-V1. KB-V1 MDR cells viability, CellTiter-Glo, 72 h. Potency, µM (doses to about 46.1 µM), hits mostly cytotoxic. hit rate 3.4% among 400,000; note: nearly all actives have a fitted effect of over 60% in size
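Compound-treated KB-V1 multidrug-resistant cells, 72 h, 37 degrees C; viability by CellTiter-Glo. Fitted qHTS curves give the values.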
DT40 TDP1 CPT – qHTS for Inhibitors of human tyrosyl-DNA phosphodiesterase 1 (TDP1): qHTS in cells in presence of CPT; chicken DT40 Tdp1-/-;hTDP1 cells + 20 nM CPT, ATP luminescence, 48 h; Potency, µM (top dose mostly 46.2 µM), inactives show top-dose activity change, negative = growth inhibition, hits mostly inhibitors; hit rate 12% among 420,000; AID 686979, 2013; note: nearly all actives have a fitted effect of over 55% in size
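Chicken DT40 Tdp1-/- cells stably complemented with human TDP1 were seeded at 400 cells/well in medium containing 20 nM camptothecin, exposed to pin-transferred compounds, and grown at 37 °C for at least 48 hr. Viability was read as ATP luminescence.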
KB-3-1 tox – qHTS assay for MDR1-selective chemotherapeutics: Primary screen using the parental adenocarcinoma cell KB-3-1; AID 1347075, 2019; Potency, µM (titrated, usually from 46.1 µM), hits mostly cytotoxic; KB-3-1 viability, CellTiter-Glo ATP luminescence, 72 h; hit rate 1.4% among 400,000; note: nearly all actives have a fitted effect of over 60% in size
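KB-3-1 cells, DMEM (no phenol red) + 10% FBS; compound by pin transfer, 72 h, 37 °C. Readout: CellTiter-Glo luminescence after 10 min. Data normalized, curve-fitted.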
An asterisk follows results filed as active; [ ] = another dose, or the depositor's remark. This is a sample that favours compounds with a hit; in the whole collection about 19% have one here. Calls come from the whole dose curve; as a rule, active = well fitted curve in the direction sought with a large enough effect; inconclusive = small, poorly fitted or top-dose-only effect, or another doubt; inactive = no such curve, though single readings can be large; an effect the other way counts as inactive or inconclusive. Unless noted, % is set by controls: 0 for no effect and ±100 for the full control effect; potency is the fitted concentration of half-maximal effect.

Results for CC1Cc2ccccc2N1S(=O)(=O)c1cccc(C(=O)N2CCCCC2)c1 (stereo not drawn) ?
HT1080 IDH1KD tx: -9%; TDP1 cell noCPT: 16µM*; HT1080-NT tox: -13%; KB-V1 cytotox: inactive; DT40 TDP1 CPT: 21µM*; KB-3-1 tox: inactive

How did CCN(CC)S(=O)(=O)c1ccc2c(c1)c(=O)c(C(=O)N1CCN(c3ccc(OC)cc3)CC1)cn2C do in these assays?
TDP1 cell noCPT: inconclusive; KB-V1 cytotox: inactive; DT40 TDP1 CPT: -1%; KB-3-1 tox: inactive

Results for Cc1ccc(CNC(=O)Nc2nnc([C@@H]3C[C@H](O)[C@@H](CO)O3)s2)cc1 ?
HT1080 IDH1KD tx: 12%; TDP1 cell noCPT: -18%; HT1080-NT tox: 16%; KB-V1 cytotox: inactive; DT40 TDP1 CPT: -8%; KB-3-1 tox: inactive

How did COC(=O)c1c(NC(=O)c2ccccc2)sc2c1CC(C)(C)NC2(C)C do in these assays?
HT1080 IDH1KD tx: 0%; TDP1 cell noCPT: -1%; HT1080-NT tox: -3%; KB-V1 cytotox: inactive; DT40 TDP1 CPT: -24%; KB-3-1 tox: inactive

Results for Cc1nn(-c2ccccc2)c(C)c1NC(=O)COc1ccc(F)cc1Cl ?
HT1080 IDH1KD tx: -11%; TDP1 cell noCPT: 21µM*; HT1080-NT tox: -7%; KB-V1 cytotox: inconclusive; DT40 TDP1 CPT: 23µM*; KB-3-1 tox: inactive

Results for COCC(C)NC(=O)C1CC(=O)N(CCc2ccc(F)cc2)C1 (stereo not drawn) ?
HT1080 IDH1KD tx: -1%; TDP1 cell noCPT: -19%; HT1080-NT tox: -6%; KB-V1 cytotox: inactive; DT40 TDP1 CPT: -1%; KB-3-1 tox: inactive

How did CCOC(=O)c1oc2cc(O)cc(O)c2c(=O)c1OCc1ccccc1 do in these assays?
HT1080 IDH1KD tx: -9%; TDP1 cell noCPT: 16µM*; HT1080-NT tox: -2%; KB-V1 cytotox: inactive; DT40 TDP1 CPT: 18µM*; KB-3-1 tox: inactive

Results for COc1ccc(-c2noc(CSc3nnc(C)n3-c3ccc(C)cc3)n2)cc1OC ?
TDP1 cell noCPT: inconclusive; KB-V1 cytotox: inactive; DT40 TDP1 CPT: inconclusive; KB-3-1 tox: inactive

What do the screens show for `COc1ccccc1/C=C/c1cncc(/C=C/c2ccccc2OC)c1`?
TDP1 cell noCPT: 13µM*; KB-V1 cytotox: inactive; DT40 TDP1 CPT: inconclusive; KB-3-1 tox: inconclusive

Results for COc1ccc(-c2nsc(SCC(=O)Nc3ccc4c(c3)OCO4)n2)cc1 ?
HT1080 IDH1KD tx: inconclusive; TDP1 cell noCPT: inconclusive; HT1080-NT tox: -18%; KB-V1 cytotox: inactive; DT40 TDP1 CPT: inconclusive; KB-3-1 tox: inactive

Results for CCOC(=O)C1CCN(C(=O)c2cccc(N3C(=O)NC4CC3(C)Oc3ccc(C)cc34)c2)CC1 (stereo not drawn) ?
HT1080 IDH1KD tx: 1%; TDP1 cell noCPT: -3%; HT1080-NT tox: -3%; KB-V1 cytotox: inactive; DT40 TDP1 CPT: inconclusive; KB-3-1 tox: inactive

Results for O=C(c1cccnc1)N1CCN(c2c(Cl)cccc2[N+](=O)[O-])CC1 ?
HT1080 IDH1KD tx: 3%; TDP1 cell noCPT: 8.2µM*; HT1080-NT tox: 0%; KB-V1 cytotox: inactive; DT40 TDP1 CPT: -21%; KB-3-1 tox: inactive

What do the screens show for `CC1c2cc3c(cc2CCN1C(=O)c1cccc(Cl)c1)OCCCO3` (stereo not drawn)?
HT1080 IDH1KD tx: inconclusive; TDP1 cell noCPT: 6.5µM*; HT1080-NT tox: 21µM*; KB-V1 cytotox: 5.8µM*; DT40 TDP1 CPT: 7.3µM*; KB-3-1 tox: inconclusive
